Screening results as filed in PubChem.
HP1b binding inh = inhibitors of HP1-beta chromodomain binding to methylated histone tails. P83916. AlphaScreen HP1-beta / biotin-H3K9me3 peptide binding. Potency, µM (highest dose often 114 µM), inactives show at the top dose activity change, negative = inhibition, hits mostly inhibitors. 390,000 compounds, 0.56% hits; note: nearly all actives have a fitted effect of over 70% in size
Target sequence (P83916 whole entry, looked up): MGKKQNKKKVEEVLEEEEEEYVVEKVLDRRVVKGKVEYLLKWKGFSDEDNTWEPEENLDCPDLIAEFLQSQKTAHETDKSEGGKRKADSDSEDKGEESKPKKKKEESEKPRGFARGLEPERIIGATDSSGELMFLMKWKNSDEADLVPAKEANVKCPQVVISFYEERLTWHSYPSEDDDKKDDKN
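Compound inhibition of the preformed complex between 50 nM HP1-beta and 50 nM biotinylated H3K9me3 peptide was read by AlphaScreen. Buffer was PBS pH 7.4 with 0.01% Tween-20. Incubations ran 30 min at room temperature, with 10 ug/mL donor/acceptor beads.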
G9a block = inhibitors of human histone lysine methyltransferase G9a; Q96KQ7; G9a H3K9 monomethylation, AlphaScreen, 2 h; Potency, µM (series often up to 102 µM), without a hit: top-dose activity, negative = inhibition, usual class: inhibitors; 350,000 compounds, 8.8% hits; note: % is set by controls: 0 for no effect and ±100 for the full control effect; nearly all actives have a fitted effect of over 75% in size
Target sequence (Q96KQ7 913-1193 limits assumed): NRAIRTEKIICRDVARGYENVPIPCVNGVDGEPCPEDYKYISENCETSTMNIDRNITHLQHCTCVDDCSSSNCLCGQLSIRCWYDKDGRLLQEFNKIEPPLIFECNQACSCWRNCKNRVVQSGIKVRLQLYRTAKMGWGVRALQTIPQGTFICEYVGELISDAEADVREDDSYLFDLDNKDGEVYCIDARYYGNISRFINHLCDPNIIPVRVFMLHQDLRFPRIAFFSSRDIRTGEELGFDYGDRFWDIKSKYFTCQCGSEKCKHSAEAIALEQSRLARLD
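Using a bead-based AlphaScreen, monomethylated H3K9 product from 2 h room-temperature reactions (G9a 20 nM, peptide 500 nM, SAM 20 uM) was detected with 0.5 ug/mL rabbit anti-H3K9me1 antibody.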
BAZ2B block = blocks human BAZ2B; AlphaScreen BAZ2B-H3K14Ac peptide displacement; Potency, µM (series often up to 114 µM), for the others: top-dose activity change, negative = inhibition, actives largely listed as inhibitors; 360,000 compounds, 4.4% hits; Q9UIF8; AID 504333; note: % is set by controls: 0 for no effect and ±100 for the full control effect; nearly all actives have a fitted effect of over 60% in size
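BAZ2B 50 nM plus b-H3(5-23)K14Ac 50 nM, PBS pH 7.4/0.01% Tween-20, 30 min RT; compound added (max 110 uM), 30 min RT; streptavidin donor/Ni-chelate acceptor beads 10 ug/mL final, 20 min dark; AlphaScreen read.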
L3MBTL1 inh = L3MBTL1 (human) inhibition; Q9Y468; AlphaScreen L3MBTL1–H3K9me1 peptide binding; Potency, µM (series often up to 57.1 µM), for the others: top-dose activity, negative = inhibition, hits mostly inhibitors; 230,000 compounds, 0.66% hits; note: % is set by controls: 0 for no effect and ±100 for the full control effect; nearly all actives have a fitted effect of over 60% in size
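AlphaScreen assay: L3MBTL1 (50 nM final) was preincubated 30 min at room temperature with biotinylated H3(1-15)K9me1 peptide (75 nM final), then 30 min with library compounds; streptavidin donor and nickel chelate acceptor beads (10 ug/mL final) added, 30 min dark.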
Sfp PPTase inh = blocks B. subtilis Sfp PPTase activity | Q9F4F7 | Biochemical Sfp PPTase activity, qHTS | Potency, µM, inactives show largest response in the series, negative = inhibition, most hits filed as inhibitors | 310,000 compounds, 3.5% hits | AID 1490;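 note: the enzyme is Sfp with the accession as filed and its product quenches rhodamine fluorescence; 0% = enzyme reaction without inhibitor and -100% = no enzyme wells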
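With Hepes-Na pH 7.6 buffer containing 10 mM MgCl2, Sfp (15 nM) modified BHQ-2-YbbR (12.5 uM) using rhodamine-CoA (5 uM). Two reads 30 minutes apart at 525/598 nm yielded each well's rate.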
JMJD2A Tudor inh = blocks the human JMJD2A Tudor domain; AID 504339; AlphaScreen JMJD2A-Tudor / H3K4me3 peptide binding; O75164; Potency, µM (top dose mostly 114 µM), without a hit: top-dose activity change, negative = inhibition, hits mostly inhibitors; 390,000 compounds, 4.4% hits; note: % is set by controls: 0 for no effect and ±100 for the full control effect; nearly all actives have a fitted effect of over 50% in size
* hit, by the source's call; u = inconclusive; x = no result given; ! = a repeat was not active; [ ] = remark or other dose. This is a sample that favours compounds with a hit; in the whole collection about 12% have one here. Calls come from the whole dose curve; as a rule, active = well fitted curve in the direction sought with a large enough effect; inconclusive = small, poorly fitted or top-dose-only effect, or another doubt; inactive = no such curve, though single readings can be large; an effect the other way counts as inactive or inconclusive. Potency is the fitted concentration of half-maximal effect.

SMILES	HP1b binding inh	G9a block	BAZ2B block	L3MBTL1 inh	Sfp PPTase inh	JMJD2A Tudor inh
Cc1ccc(C)c(S(=O)(=O)N2CCN(C(=O)c3ccc(N4CCCC4)c([N+](=O)[O-])c3)CC2)c1	-10%	32µM*	u	x	-2%	u
CCOC(=O)CCCCC(=O)c1[nH]c(=O)[nH]c1C[n+]1ccccc1	x	u	-8%	x	13%	x
COc1ccc(S(=O)(=O)N2CCN(C)CC2)cc1	25%	12%[59 µM]	-7%	-9%	16%	-21%
C/C(CCc1oc2ccccc2c1-c1ccc(C)o1)=N/O	-28%	u	u	-10%	28µM*	56µM*
CCOc1ccc(C(=O)c2cn(CC(=O)Nc3ccc(F)cc3)c3cc4c(cc3c2=O)OCCO4)cc1	23%	-4%[59 µM]	u	x	x	-13%
Cc1occc1-c1nnc(SCC(=O)N2CCOCC2)n1Cc1ccco1	48%	-4%[59 µM]	14%	2%	89µM*	-8%
COc1cc2c(cc1OC)C(COc1ccc(F)cc1)N(C(=O)c1ccc(S(=O)(=O)N3CCCC3)cc1)CC2 (centres undefined)	-2%	0%[59 µM]	-5%	x	x	-26%
CCc1cccc(-n2nnc(-c3nc(-c4cccs4)no3)c2N)c1	44%	4%[59 µM]	2%	x	x	5%
CCOC(=O)c1c(CSc2nc(C)cc(C)c2C#N)n(C)c2cc(Br)c(OC(C)=O)cc12	16%	11%[59 µM]	2%	7%	2%	-6%
O=C(O)Cn1cc(C(=S)N2CCOCC2)c2ccccc21	-20%	u	-14%	x	50µM*	-18%
Cc1cc(=O)n2[nH]c(-c3ccc(F)cc3)cc2n1	14%	-3%[59 µM]	8%	-3%	12%	-9%
COc1cccc(N2CC(C(=O)Nc3nnc(SCCC4OCCO4)s3)CC2=O)c1 (centres undefined)	17%	28µM*	-15%	x	-12%	-3%
Cc1cc2oc(=O)cc(CN(C)Cc3ccccc3)c2cc1C(C)C	30%	-7%[2.33 µM]	25%	x	-15%	61%
Cc1ccc([C@@H]2[C@@H]3C(=O)N(C)C(=O)[C@@H]3[C@]3(C)C(=O)N(Cc4ccccc4)CC(=O)N23)o1	64%	x	18%	40%	-11%	-7%
O=S1(=O)N=C(N/N=C/c2ccccn2)c2ccccc21	35%	16%	35µM*	u	6%	79µM*
CC1CC(C)(C)NC(=S)S1 (centres undefined)	7%	8.9µM*	7%	2%	50µM*	-13%
CCOC(=O)c1ccc(NC(=S)Nc2ccc3[nH]c(=O)[nH]c3c2)cc1	3%	x	-6%	0%	40µM*	-10%
O=C(O)CCSc1nnc(-c2ccncc2)n1-c1ccccc1	21%	-51%[59 µM]	3%	3%	3%	1%
CCOc1ccc(S(=O)(=O)Nc2ccccc2C(=O)NCc2ccco2)cc1	9%	50µM*	u	16%	u	-31%
O=S(=O)(O)c1cnccc1Nc1cccc(C(F)(F)F)c1	10%	x	x	x	x	-1%
O=C(c1ccccc1)c1nc2c(n1O)CCCCC2	15%	56µM*	79µM*	-7%	3%	-13%
CC1(C)Cc2c(sc3ncn(N)c(=N)c23)CO1	14%	14%[59 µM]	-1%	4%	-11%	-11%
Cc1ccc(NC(=O)CCc2nnc3n(C)c(=O)c4sccc4n23)cc1C	19%	-25%[59 µM]	1%	x	x	-7%
COc1ccccc1Cn1[nH]nnc1=S	u	3.2µM*	-30%	1%	40µM*	16µM*
S=C(NCCCn1ccnc1)Nc1ccc(Cl)cc1Cl	23%	-45%	50µM*	-3%[11.4 µM]	10%	-12%
SMILES	HP1b binding inh	G9a block	BAZ2B block	L3MBTL1 inh	Sfp PPTase inh	JMJD2A Tudor inh
CC(=O)N[C@@H](CSC/C=C(\C)CCC=C(C)C)C(=O)O	x	33%[59 µM]	x	x	45µM*!	x
Cc1cnc(N2C(=O)c3ccc([N+](=O)[O-])cc3C2=O)s1	-3%	56µM*	-20%	-1%	-4%	u
Cn1c(N)c(C(=O)COC(=O)Cc2cccs2)c(=O)n(C)c1=O	16%	x	x	-3%	x	-10%
O=[N+]([O-])c1cccc(S(=O)(=O)Nc2nc3ccccc3nc2Nc2cccc(S(=O)(=O)N3CCCCC3)c2)c1	-11%	40µM*	u	-9%	-29%	45µM*
Cc1ccc(-c2nn(CCC(=O)O)cc2/C=C\C(=O)c2ccc(Br)cc2)cc1	24%	25µM*	u	-26%	-3%	u
CC(=O)OCc1cnc(C)c2oc(=O)c(C(=O)Nc3cccc(F)c3)cc12	21%	24%[59 µM]	-11%	x	x	-17%
O=C(Nc1sc2c(c1C(=O)NCc1ccccc1)CCCC2)c1cc(=O)c2ccccc2o1	u	11µM*	-12%	x	x	-18%
CCc1ccc(C(O)(CC(C)C)C(CN2CCOCC2)c2ccccc2)cc1 (centres undefined)	19%	7%	0%	x	-6%	-23%
Cc1nn(Cc2ccc(C(=O)Nc3ccccc3F)cc2)c(C)c1Cl	49%	45µM*	6%	-21%	u	4%
Cc1ccc(NCCC(=O)c2cccs2)cc1	-15%	50µM*	u	-25%	4%	50µM*
O=C(O)c1ccccc1NCCO	15%	50µM*	x	x	-6%	-16%
Cc1nn2c(=O)cc(CN(C)c3ccccc3)nc2s1	48%	-6%[59 µM]	-7%	x	x	0%
COc1ccc(-c2cc(C(=O)N3CCN(c4ncccn4)CC3)c3ccccc3n2)cc1	45%	-4%[12.7 µM]	-23%	1%	x	-1%
CCCn1c(/C=C/c2ccco2)nc2ccccc21	15%	8.9µM*	9%	-71%	35µM*	-24%
CCc1nnc(NC(=O)c2cc(-c3ccco3)nc3ccccc23)s1	-15%	50µM*	40µM*	u	-14%	u
COc1ccccc1C1N=C(Nc2nc3ccccc3o2)NC2=C1C(=O)CC(C)(C)C2 (centres undefined)	5%[57 µM]	x	x	x	x	-19%[57.1 µM]
